Data on 93 compounds can be found in PubChem BioAssay AID2314 (National Center for Advancing Translational Sciences (NCATS), 2010).

Where “and” joins values, the source holds several entries; their conditions need not be identical. Identical values can stand only once. Among all 300,000 compounds or so, about 37,000 (12%) were called active. Only a selection was taken, and actives are over-represented in it overall. Unmarked numbers belong to inactive results. No stated cut-off is given here; in the data, active means max response mostly above about 13% (no sharp cut-off); inactive means mostly below about 14%.

The assay can be described thus: Cycloheximide Counterscreen for Small Molecule Inhibitors of Shiga Toxin. Further: read at 38.3 µM for the half of the compounds with a filed dose; 0% is about no effect. Particulars: cell reporter, cycloheximide protein synthesis inhibition counterscreen; stronger effect = higher value. On the technique in general: Counterscreens check selectivity or assay interference.
On to `CCOC(=O)C1(CCOc2ccccc2)CCN(Cc2cc(OC)c(O)cc2Cl)CC1`, for which the max response was -2.51%.
For `CCOc1ccccc1N1CCN(C(=O)COc2ccc3c(C)cc(=O)oc3c2)CC1`, the max response is -3.54%.
`CCOC(=O)C1CCN(S(=O)(=O)c2ccc3c(c2)N(C)C(=O)CC(=O)N3C)CC1`: the max response is -2.95%.
The figure for `COc1cc(/C=C2\CCCc3c2nc2ccccc2c3C(=O)O)cc(Cl)c1O` is 4.53%.
For `COc1ccc2nc(NC(=O)NC3CCCCC3)sc2c1`, the max response was 47.7% (active).
Next, `Cc1ccc(-c2csc(NC3OC(=O)c4ccccc43)n2)cc1` (stereo not drawn): 21.8% (active).
As to `COc1ccc(/C=N/Nc2nc3ccccc3c(=O)[nH]2)cc1`, the max response is 43.2% (active).
As to `Cc1cc(-c2nnc(SCC(=O)Nc3ccc(S(N)(=O)=O)cc3)n2N)n[nH]1`, the max response was 1.41%.
For the compound `COc1ccc(C(=O)NCc2nnc(SCCOc3ccccc3)n2C)cc1`, the max response was -1.69%.
Take `OCCN1CCN(c2nnc(-c3ccccc3)c3ccccc23)CC1`: the max response was -4.91%.
On to `N#C/C(=C\c1ccccc1C(F)(F)F)C(=O)Nc1ccccc1F`, for which the max response was -2.94%.
Take `COC(=O)c1ccccc1NC(=O)CSc1nnnn1C`: the max response was 3.16%.
As for `Cc1cc(C)n(-c2nnc(N3CCN(c4ccccc4)CC3)nn2)n1`, the max response is 22.1% (active).
As for `COc1cc2c(C(=O)O)c(C)n(C)c2c2ccccc12`, the max response is -4.45%.
The figure for `COc1ccc(CNc2ccc3c(c2)CCC3)cc1OC` is 28.7% (active).
For the compound `CC(C)CC(=O)Nc1ccc(Cc2ccncc2)cc1`, the max response was -2.52%.
As for `C=CCN(c1ccc(Cl)cc1)S(=O)(=O)c1cccc(C(=O)OCC(=O)N(C)C)c1`, the max response is -6.49%.
For the compound `CC[n+]1cc(C)ccc1/C=C/c1ccc(N(C)C)cc1`, the max response is 12.8%.
Regarding `COc1cc(Cl)c(C)cc1NC(=O)COC(=O)c1cc(SC)ccc1Cl`, the max response was -1.86%.
Take `O=C(N/N=C/c1ccc([N+](=O)[O-])o1)c1cn(-c2ccccc2)nc1-c1ccc(F)cc1`: the max response was 10.8%.
The figure for `O=C(Nc1cccc(Cl)c1N1CCOCC1)c1ccc2c(c1)OCCO2` is 19.9%.
Regarding `Cc1cc(SCC(=O)NCCN2C(=O)CSC2=O)nc2ccccc12`, the max response is 0.645%.
`N/C(=N\OC(=O)c1ccc2c(c1)OCO2)c1ccc(Br)cc1`: the max response is 32.7% (active).
Take `CC(C)c1ccc(S(=O)(=O)N2CCN(C(=O)c3ccc(N4CCCC4)c([N+](=O)[O-])c3)CC2)cc1`: the max response is 21.7%.
Turning to `CCNc1nc(-c2cc3ccccc3o2)cs1`, the max response is 58% (active).
With `CCCCOc1ccc(CSC(=N)N)cc1[N+](=O)[O-]`, the max response is -3.27%.
Next, `C=CCOC(=O)C1=C(C)N=C2SCCC(=O)N2C1/C=C/c1ccccc1OC` (stereo not drawn): -1.27%; `O=C(O)Cc1ccc(NCc2ccccc2Cl)cc1`: 23.5%.
As to `Cc1ccc(NC(=O)C2CCCN2C(=O)OCc2ccccc2)cc1C` (stereo not drawn), the max response was 7.92%.
The figure for `COc1ccc(S(=O)(=O)N(CC(=O)N/N=C/c2ccccc2C(=O)O)c2ccccc2OC)cc1` is 1.7%; for `COc1ccccc1Nc1nc(N)nc(CN(C)C2CCCCC2)n1` it is -1.19%; for `O=C(N/N=C/c1ccccc1O)/C(=C/c1ccccc1)CCO` it is 16.6% (active).
As to `Cc1ccc(Cl)cc1NC(=O)CN1CCN(S(=O)(=O)N2CCOCC2)CC1`, the max response was -6.26%.
The figure for `COc1cccc(OCC(=O)Nc2ccccc2C(N)=O)c1` is 34.1% (active); for `CCc1cccc(NC(=O)CCC(=O)O)c1` it is -2.1%.
Turning to `CCc1cc(=O)oc2cc(C)cc(OCC(=O)N3CCC[C@@H]3C(=O)O)c12`, the max response is -2.38%.
In the case of `CCCCCCCCCCCCC(NC(C)=O)(C(=O)OCC)C(=O)OCC`, the max response was -2.57%.
As for `CC(=O)Nc1cccc(Nc2nc(-c3cccs3)nc3ccccc23)c1`, the max response was 13.3%.
Regarding `COc1ccc(NS(=O)(=O)c2ccc(F)cc2F)cn1`, the max response was -4.72%.
On to `CCN(CC(=O)N1CCCC1)S(=O)(=O)c1ccc(F)cc1`, for which the max response was -0.599%.
The figure for `COc1ccc(C(=O)N/N=C(\C)CC(=O)Nc2ccc(Cl)cn2)cc1` is 28.3% (active); for `O=C(Cn1c(N2CCN(C/C=C/c3ccccc3)CC2)nc2ccccc21)c1ccccc1` it is 8.47%.
For the compound `Cc1ccc(C(c2nnnn2CS(=O)(=O)c2ccc(C)cc2)N2CCC(C)CC2)cc1` (stereo not drawn), the max response is 1.26%.
Next, `CCn1c(SCC(=O)c2ccc(Cl)s2)nnc1-c1cccs1`: 24.2% (active).
For `O=C(C[n+]1ccc2c(c1)nnn2-c1ccccc1)c1ccc(Cl)cc1`, the max response is 6.33%.
On to `C/C=C(\C)C(=O)NCCN1C2=NC[C@H](Cc3ccc(O)cc3)N2C[C@@H]1Cc1ccc(OC)cc1`, for which the max response is 0.212%.
The figure for `Cc1ccc(-c2nc3ccccc3[nH]2)cc1N` is 34.2%; for `O=C(NCc1cccs1)c1ccc(CS(=O)Cc2ccccc2Cl)o1` (stereo not drawn) it is -1.19%.
Next, `CCOC(=O)c1c(-c2ccc(C)cc2)csc1/N=C(\C)C1=C(O)c2ccccc2C1=O`: 11.2% (active); `O=C(O)Cc1csc(-c2cccc(Oc3ccccc3)c2)n1`: -1.21% and 2.4%; `COc1ccccc1-c1nnc(SCC(=O)Nc2ccccc2)o1`: 11.4% (active).
For `COc1cccc(N(CC(=O)NC2CCCC2)C(=O)CCCC(=O)Nc2ccccn2)c1`, the max response is -1.64%.
Turning to `CN(Cc1ccccc1)C(=O)c1ccc(NC2=NC3CS(=O)(=O)CC3S2)cc1` (stereo not drawn), the max response is 0.883%.
On to `Cc1ccc(OCCCCN2CCCCC2)c(Br)c1`, for which the max response is 10.9%.
Consider `COCCCn1c2nc3ccccc3nc2c2c(=O)n(Cc3ccc(Cl)cc3)c(C)nc21`, for which the max response is 1.89%.
With `C/C(CC(=O)NCc1ccc(Cl)cc1)=N\NC(=O)COc1ccc(C)cc1Br`, the max response was -1.26%.
For the compound `CCN(CC(=O)Nc1ccc2c(c1)OCCO2)Cc1cc(=O)oc2cc(C)c(C)cc12`, the max response is 11.2% (active).
Consider `CN(C)S(=O)(=O)c1ccc(N/C=C(\[N+](=O)[O-])S(=O)(=O)c2ccccc2)cc1`, for which the max response is -2.27%.
The figure for `Cc1ccc(S(=O)(=O)N[C@@H](Cc2ccccc2)C(=O)N2CCC(C(=O)N[C@H](C(=O)O)C(C)O)CC2)cc1` (stereo partly drawn) is -0.605%; for `COc1ccc(-c2csc(NC(=O)c3ccc(N4C(=O)CCC4=O)cc3)n2)cc1OC` it is -1.22%.
Consider `COc1ccc(C2CC(c3cccs3)=NN2c2ccccc2)cc1` (stereo not drawn), for which the max response is 41% (active).
As for `COCCn1c(C)cc(C(=O)CSc2nc3ccccc3c(=O)n2C(C)COC)c1C` (stereo not drawn), the max response is 13.4%.
As for `O=C(CNC(=O)C1COc2ccccc2O1)N/N=C/c1cc(Br)c(O)c(Br)c1` (stereo not drawn), the max response was -2.17%.
Consider `COc1cccc(/C=N/NC(=O)c2cccc([N+](=O)[O-])c2)c1OS(=O)(=O)c1ccc(C)cc1`, for which the max response was 1.94%.
As for `CC(Oc1cc2oc(=O)c3c(c2cc1Cl)CCCC3)C(=O)NCc1ccncc1` (stereo not drawn), the max response is -1.94%.
Regarding `COc1ccc(S(=O)(=O)N2CN(CCc3ccc(OC)c(OC)c3)c3nc4ccccc4nc32)cc1`, the max response was -0.593%.
As to `O=C(c1ccc(F)cc1)N1CCCC(C(=O)N2CCCCC2)C1` (stereo not drawn), the max response was -3.54%.
In the case of `CCn1cc(C(=O)N2CC=C(c3ccccc3)CC2)c(=O)c2ccc(C)nc21`, the max response was 7.37%.
The figure for `Cc1ccc(C)c(S(=O)(=O)N2CCN(CC(=O)Nc3ccc([N+](=O)[O-])cc3)CC2)c1` is -0.724%.
For `O=C(NNc1ncnc2c1cnn2-c1ccccc1)c1ccco1`, the max response was 9.27%.
Turning to `COc1cccc(C(=O)Nc2nc3ccc(S(C)(=O)=O)cc3s2)c1`, the max response was 33.2% (active).
Consider `O=S(=O)(NCC1CN(S(=O)(=O)c2ccc3c(c2)OCCO3)C1)c1c(F)cccc1F`, for which the max response is -7.82%.
On to `COc1ccccc1CNS(=O)(=O)c1c(C)[nH]c(C)c1C(=O)N1CCCCC1`, for which the max response was 11%.
Consider `Nc1ncc(CN2CCCC(C(=O)Nc3ccc(-c4ccco4)cc3)C2)cn1` (stereo not drawn), for which the max response was -1.66%.
For `CC(c1ccco1)N(C(=O)c1ccc(S(=O)(=O)N2CCCCC2)cc1)c1ccccn1` (stereo not drawn), the max response is 15.1% (active).
Take `O=C(COc1ccc(Cl)cc1)NCCS(=O)(=O)N1CCN(c2ccc(F)cc2)CC1`: the max response is -2.81%.
Next, `Nc1nc(-c2ccccc2)cc(-c2ccccc2)n1`: 21% (active); `CC(C)[C@@H](NC(=O)OC(C)(C)C)C(=O)NCC1CCC(C(=O)N[C@@H](Cc2ccccc2)C(=O)O)CC1` (stereo partly drawn): -1.77%; `COCCOC(=O)c1[nH]c2c(c1C)C(=O)CC(c1ccc(OC)cc1)C2` (stereo not drawn): 7.29%.
Regarding `Cc1cccc(C)c1OCCN1CCOCC1`, the max response was 0.405%.
Next, `Cc1ccccc1CC1(CO)CCCN(Cc2ccc3c(c2)OCCO3)C1` (stereo not drawn): -2.18%; `C=CCN(c1ccc(C(N)=O)cc1)S(C)(=O)=O`: -1.24%; `O=c1[nH]c(SCc2ccccc2)nnc1-c1ccccc1`: 11% (active).
Next, `CCCCC(c1nnnn1CS(=O)(=O)c1ccc(C)cc1)N1CCC(C(N)=O)CC1` (stereo not drawn): -6.32%; `Cn1c(=O)n(C)c2cc(C(=O)Nc3ccc(Br)cc3)ccc21`: 5.85%.
On to `CC1CCN(S(=O)(=O)c2ccc3c(ccn3CC(=O)O)c2)CC1`, for which the max response is -6.07%.
`COC(=O)c1c(-c2ccc(C)cc2)csc1N`: the max response was 9.52%.
As to `CCOC(=O)C(C)Oc1cccc2c(=O)n(CC(=O)NCCc3ccc(OC)c(OC)c3)ccc12` (stereo not drawn), the max response is -2.75%.
For `[2H]C(CCOS(N)(=O)=O)c1ccccc1` (stereo not drawn), the max response was -0.0595%.
With `Cc1csc(NC(=O)CN2CCCCCC2)n1`, the max response was 2.46%.
`COc1ccc(NC(=O)CCC(=O)Nc2nnc(C3CCCCC3)s2)cc1`: the max response was -3.75%.
The figure for `COc1ccc(CNC(=O)CN(c2ccc(OC)c(Cl)c2)S(=O)(=O)c2ccc(C)cc2)cc1` is 6.81%.
As for `CN1CCN(NC(=O)Nc2ccc(Br)cc2)CC1`, the max response was 24.2% (active).
